Reference: PubChem BioAssay (NCI)
This is part of a sample that, as a whole, favours compounds with a hit. Of some 83,000 tested, about 20% had one in any assay.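 Cell lines were cultured in 96-well plates, exposed to a single compound concentration, and assessed for percent growth 48 hours later.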 A number with no mark means an inactive call. The source made the active and inactive calls. How the source made its calls: active means growth percent below 10; inactive means the rest.

test system: HL-60(TB) leukemia; test: NCI-60 one-dose screen, 48 h (100 = growth as untreated, 0 = no growth, -100 = all killed); conditions: 10 µM unless noted

Structure (SMILES) | growth
C=C(C)[C@@H]1CC[C@]2(C(=O)OC)CC[C@]3(C)[C@H](CC[C@@H]4[C@@]5(C)C/C(=C/c6ccc(OC)cc6)C(=O)C(C)(C)[C@@H]5CC[C@]43C)[C@@H]12 | 87.6%
CCOC(=O)c1sc(-c2ccc(OS(=O)(=O)c3ccc(Br)s3)c(C=O)c2)nc1C | 20%
ClCCn1c(CCl)nc2ccc(Cl)cc21 | -69% (active)
ClCC(Cl)[C@@H]1CC2C=CC1C2 (some centres undefined) | 104%
Cn1cnc2c1c(=O)n(CCC(=O)Nc1ccc(F)cc1)c(=O)n2C | 113%
COc1ccc(-c2nc(NN)c3c(C)nn(-c4ccc(F)cc4)c3n2)cc1 | 0.613% (active)
COc1cc(NS(C)(=O)=O)ccc1Cc1c2ccccc2nc2ccccc12 | -2.45% (active)
COc1ccc(-c2[nH]nc(N)c2-c2cc(OC)c(OC)c(OC)c2)cc1 | -34.9% (active)
COCCn1c(Nc2ccc(C(=O)NO)cc2)nc2ccccc21 | 11.9%
Cc1cc(C(C)(C)C)ccc1S | 111%
CCN1C(=O)N(CC)C2Nn3c(s/c(=C4\C(=O)N(C)c5ccccc54)c3=O)=NC21 (centres undefined) | 21.1%
CCC(O)c1ccc(Br)cc1NC(=O)c1cccc(Cl)c1 (centres undefined) | -6.38% (active)
COC1(OC)C2(Cl)C=C(c3ccccc3)C1(Cl)C(Cl)=C2Cl (centres undefined) | 83.7%
Nc1n[nH]c2cccc(C#Cc3cccc(C(=O)Nc4cc(C(F)(F)F)cc(C(F)(F)F)c4)c3)c12 | 39.7%
CCOC(=O)Nc1ccc(-c2nc(-c3cccc(OC)c3)c(-c3ccnc(Br)c3)[nH]2)cc1 | -18.7% (active)
COc1ccc(N)c2c1C(=O)c1ccccc1C2=O | 45.8%
CN1C(=O)CNC(=O)[C@H](NC(=O)c2nc3ccccc3cc2O)CSSC[C@H]1C(=O)NCCCc1nc2ccccc2cc1O | -44.3% (active)
COCCOC(=O)NC(=O)Nc1ccc(/C(=N/O)c2ccc(Cl)cc2)cc1 | -20.4% (active)
COc1cc2c(cc1OCCCN1CCN(CCCOc3cc4c(cc3OC)C(=O)N3C[C@H](F)C[C@H]3C=N4)CC1)N=C[C@@H]1C[C@@H](F)CN1C2=O | -28.8% (active)
Cc1ccc(-n2c(=S)[nH]c3sc4c(c3c2=O)CCC(=O)C4)cc1 | 4.93% (active)

Structure (SMILES) | growth
O=C(O)c1ccc(-n2cc(CNc3ccc(Cl)cc3)c(-c3ccccc3)n2)cc1 | 95%
CC[Si](CC)(CC)OC1[C@@H](O[Si](CC)(CC)CC)[C@@H](CNC(=O)NC)O[C@H]1n1cnc2c(NC(=O)Nc3ccccc3)ncnc21 (some centres undefined) | -39.6% (active)
N#Cc1ccc2c(c1)C(=O)c1c-2n(CCCN)c(=O)c2cc([N+](=O)[O-])ccc12 | -91.8% (active)
O=C1C=Cc2ncccc2C1=O | 57.7%
CC1(C)CCCN1CCCN1c2ccccc2Sc2ccc(Cl)cc21 | 46%
O=C(CSc1nccc(Nc2ccc(S(=O)(=O)Nc3ccccn3)cc2)n1)c1ccc(Cl)cc1 | 95.3%
CCCCN(CCCC)CCCNc1c2c(nc3ccc(Cl)cc13)CCCC2 | 89%
COC1=C(Br)C(=O)C(OC)=C(Br)C1=O | 8.67% (active)
CN1CCN(CC(=O)N(C)c2ccc(N=C(c3ccccc3)c3c(O)[nH]c4ccc(C#N)cc34)cc2)CC1 | 14.9%
COC(=O)C(=C\c1ccc2c(c1)OCO2)/C(=C/c1ccc2c(c1)OCO2)C(=O)OC | 112%
COc1ccc2c(CCC(c3ccccc3)c3ccccc3)c3[n+](cc2c1OC)CCc1cc2c(cc1-3)OCO2 | -40.6% (active)
C=C(C)[C@@H]1CCC=C2CC[C@]3(C)[C@H](CC[C@@H]4[C@@]5(C)CCCNC(C)(C)[C@@H]5CC[C@]43C)[C@H]21 | 27.7%
NS(=O)(=O)c1ccc(-n2nc(-c3ccc(Br)cc3)ccc2=O)cc1 | 88.5% [100 µM]
COc1cc(-c2nc(-c3ccccc3)c(-c3ccccc3)[nH]2)cc(OC)c1O | -8.92% (active)
O=S(=O)(c1ccc(NC(=S)NC23CC4CC(CC(C4)C2)C3)cc1)N1CCCCC1 | -29.2% (active)
O=C1c2c(c3c4ccccc4[nH]c3c3ccc4ccccc4c23)C(=O)N1CCN1CCCCC1 | 9.19% (active)
O=C(Nc1ccc(N2CCNCC2)cc1)c1[nH]ncc1Nc1cc(C2CC2)ncn1 | 67.9%
Cc1ccc(-c2cc(-c3cccc(Nc4ccnc5cc(Cl)ccc45)c3)nc3nc(N)[nH]c(=O)c23)cc1 | 58%
O=C1/C(=C/c2ccc(O)cc2O)N=C2SCCCN12 | 100%
